# Test results taken from paper PMC7819943, “Rice protein-binding microarrays: a tool to detect cis-acting elements near promoter regions in rice”.
# The full ranking holds about 35,000 sequences; the median of “fluorescence intensity (a.u.)” is about 10,000, and the highest 2% start at about 52,000. The entries come from a sample that favours the highest values as a whole.
# Molecular target: T1, OsWOX13 (Oryza sativa, UniProt Q5QMM3 1-267)
# T1 sequence: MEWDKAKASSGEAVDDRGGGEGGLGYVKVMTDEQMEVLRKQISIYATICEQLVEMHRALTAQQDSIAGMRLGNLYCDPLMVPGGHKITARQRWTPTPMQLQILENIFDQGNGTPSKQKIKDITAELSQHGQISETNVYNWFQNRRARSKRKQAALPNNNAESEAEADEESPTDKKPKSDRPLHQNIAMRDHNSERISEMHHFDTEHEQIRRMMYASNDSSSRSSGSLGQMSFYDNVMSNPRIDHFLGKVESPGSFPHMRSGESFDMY
# Assay: protein-binding microarray (RPBM); PBS, 2% BSA, 51.3 ng/ul salmon testes DNA, 50 uM zinc acetate, 200 nM TF, 25 C, 1 h; high values mean tight binding
# Details: protein: recombinant; tags: N-terminal polyhistidine and DsRed monomer fusion (pET32a); label: CyDye5-dUTP incorporated in the synthesized complementary strand; 3' TTTTT single-stranded linker to array surface; dsDNA, one strand shown
# How it was run: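 A custom Agilent array was converted to double-stranded form by primer extension with Cy5-dUTP and blocked with 2% BSA. Protein at 200 nM in PBS with 2% BSA, salmon testes DNA and 50 µM zinc acetate was applied for 1 h at 25 °C, followed by washing. The proteins were polyhistidine–DsRed N-terminal fusions of transcription factors, expressed in E. coli BL21-CodonPlus and Ni–NTA-purified. The binding signal is per-feature fluorescence intensity (arbitrary units) from an Axon 4000B scanner.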
row,Sequence,binding signal
1,AATTTTCTTATGATTAGCATTTCTATTGCTATTAGATGATCGGAGTCACCTAGTGCAG,8930 fluorescence intensity (a.u.)
2,CTGATTTGCAGTTCGTTCGTGCCTCTCACAATCAAACCCCCGGAGTCACCTAGTGCAG,14300 fluorescence intensity (a.u.)
3,GATAGATAGATAGATAGATAGATAGATTTGTTGGCTGTGTCGGAGTCACCTAGTGCAG,63500 fluorescence intensity (a.u.)
4,CCCTATCAATTACCTTCACTATCATATTAATCATTGTAGGCGGAGTCACCTAGTGCAG,24100 fluorescence intensity (a.u.)
5,TAAGTAGATCGAAAATGTTTCAATCATTTAAATCAGGCGTCGGAGTCACCTAGTGCAG,4180 fluorescence intensity (a.u.)
6,AGTGATCATTGATCTAAACTACTTGCAGGTGACGCACACGCGGAGTCACCTAGTGCAG,6200 fluorescence intensity (a.u.)
7,TGGATTAAACTAATTTACTGATAAGGTGCGTACAAAATTGCGGAGTCACCTAGTGCAG,9850 fluorescence intensity (a.u.)
8,ATAATAAGATTAAAATAACATTTACCCGTTGCAAAGCACGCGGAGTCACCTAGTGCAG,3610 fluorescence intensity (a.u.)
9,GAGATATAATTGATTAGAGTTACTTTCAATCTTTTCCGTGCGGAGTCACCTAGTGCAG,62000 fluorescence intensity (a.u.)
10,ATAATTATTTGTTTTCAGTCATGTATCTTCATCTTATACACGGAGTCACCTAGTGCAG,6340 fluorescence intensity (a.u.)
11,ATGATTGACAAGATGAATCAGCACGCTGTTGGAAAAGGGACGGAGTCACCTAGTGCAG,55400 fluorescence intensity (a.u.)
12,AATGCAGGAACAGCATAAGCTTTGCGTATATTTGTATTAACGGAGTCACCTAGTGCAG,65500 fluorescence intensity (a.u.)
13,GAAATTATTGCTGAAATTTTGTCCTTCATAGTGTGCTGTTCGGAGTCACCTAGTGCAG,12200 fluorescence intensity (a.u.)
14,CATATAAATTGACAACTTCTACTTAAACCTGACATGTGGGCGGAGTCACCTAGTGCAG,54500 fluorescence intensity (a.u.)
15,GAGCGATTATAAAATTAATTGCTCCGCGGCTTAAGCCGAGCGGAGTCACCTAGTGCAG,5680 fluorescence intensity (a.u.)
16,ACAGATTGAGAGGGAGCTCAGGGAACCAGTCTCACAAAATCGGAGTCACCTAGTGCAG,8100 fluorescence intensity (a.u.)
17,GTAATTAGCTAATCAATCTTTTCGGCTGTGCTTAATTAACCGGAGTCACCTAGTGCAG,33500 fluorescence intensity (a.u.)
18,GGTAATATTTTGATTAAATTTGACTAAATTTTGTTTAAAACGGAGTCACCTAGTGCAG,11800 fluorescence intensity (a.u.)
19,AGCCTAATTAATCTATAATTAGAGAATGTTTACTGTAGCACGGAGTCACCTAGTGCAG,46200 fluorescence intensity (a.u.)
20,TAAAATTATCAAAATATTATATTATACACATAAGATTGTACGGAGTCACCTAGTGCAG,5140 fluorescence intensity (a.u.)
21,TAAGTAATTGATTGGTAGCCAGCTTCTAACTTCTAGCTTACGGAGTCACCTAGTGCAG,63600 fluorescence intensity (a.u.)
22,ATAATAATTAGTCATAAAGACAAGTGCTTATGCCCACTTACGGAGTCACCTAGTGCAG,16700 fluorescence intensity (a.u.)
23,GATAGATTAATATATGATATATCTTTTCACAAACATACAACGGAGTCACCTAGTGCAG,10500 fluorescence intensity (a.u.)
24,AGCCATGCATCAACACGTAATTAAGTACTAGTTGACAGTGCGGAGTCACCTAGTGCAG,4190 fluorescence intensity (a.u.)
25,ACGTAATTATAATTTATTTTGTTATGAGTTGGTTTATCACCGGAGTCACCTAGTGCAG,62600 fluorescence intensity (a.u.)
26,TTCTGCTGATTGGAATGACTACAACACTAGAGTTGTCTGTCGGAGTCACCTAGTGCAG,56100 fluorescence intensity (a.u.)
27,TTAAGTAATTAAGAGGTGATAGTTAATTTATGCATGCATGCGGAGTCACCTAGTGCAG,30400 fluorescence intensity (a.u.)

row,Sequence,binding signal
1,GAAGATTGAGCTCTGCAGCAACAACCCAAACACACAAAGCCGGAGTCACCTAGTGCAG,3290 fluorescence intensity (a.u.)
2,AGAAAATTTAATCTTAAATATGGACATTACGAATGTACAACGGAGTCACCTAGTGCAG,4110 fluorescence intensity (a.u.)
3,CAAGATTGGGCGAGGGAGGGAGGAGTCCAGATCCTGCCTCCGGAGTCACCTAGTGCAG,3250 fluorescence intensity (a.u.)
4,TCCACAGATTGAGGAATCCGAGCAACAAATATCCTAGTAGCGGAGTCACCTAGTGCAG,11900 fluorescence intensity (a.u.)
5,CCGTTGGATTGGAATCGGAGGGCCTACAATGACTGAGTGCCGGAGTCACCTAGTGCAG,5860 fluorescence intensity (a.u.)
6,ATATTGATGTTAATGAATCTAAATAGATATATATGTCTAGCGGAGTCACCTAGTGCAG,5520 fluorescence intensity (a.u.)
7,AATTGCTGTTGATTTGCCACTACCACTCTCCCCAACAAGTCGGAGTCACCTAGTGCAG,6370 fluorescence intensity (a.u.)
8,GCCGGTGATTGGCGTGGCGTGGCGTGGCGTGGCGCGGTGTCGGAGTCACCTAGTGCAG,52600 fluorescence intensity (a.u.)
9,CAAATTGGTGGGTGATTGCTAATTTATAACTGTTCGTATTCGGAGTCACCTAGTGCAG,64100 fluorescence intensity (a.u.)
10,AACAAGATTGTGATTCATACATCTGCATCTTATTTTGTATCGGAGTCACCTAGTGCAG,3650 fluorescence intensity (a.u.)
11,TAGTGATTTGAAAATACGGGTGCAAACAATGGAGCAACAACGGAGTCACCTAGTGCAG,3560 fluorescence intensity (a.u.)
12,TTATGTAATTATTATTTATTTTATTGTGACTTAATTTATCCGGAGTCACCTAGTGCAG,15500 fluorescence intensity (a.u.)
13,ATTAATTAGCTCTAGATTAAGCTAATTGCCATCAATGGCTCGGAGTCACCTAGTGCAG,46400 fluorescence intensity (a.u.)
14,GTGATTGATATCGATTCTGATTGATGCCTTTGCCTGGTACCGGAGTCACCTAGTGCAG,57000 fluorescence intensity (a.u.)
15,CTTATTATAAAGATTTAATTATAACAAATATAATGGTATGCGGAGTCACCTAGTGCAG,4800 fluorescence intensity (a.u.)
16,CGTAGATTTGACCGAACAAATTGTACAGTAATGTACTAGGCGGAGTCACCTAGTGCAG,20100 fluorescence intensity (a.u.)
17,GTTGAGATTAATTGTTCTATACTACTTTCTCTATCTAAAACGGAGTCACCTAGTGCAG,7990 fluorescence intensity (a.u.)
18,GCAAATGTAGGTAAGATTGAGATTGACTTTATGTGGGTCCCGGAGTCACCTAGTGCAG,12500 fluorescence intensity (a.u.)
19,AGCTAGGTCAATCATGCATGCATGAATATGTGGCCGAGTTCGGAGTCACCTAGTGCAG,3270 fluorescence intensity (a.u.)
20,TCTGATAGCTTGTGAGGGTTTCATTCATCCTCTGCTAGTGCGGAGTCACCTAGTGCAG,6630 fluorescence intensity (a.u.)
21,GTAGAGTAATTAAGTATATCCTTTTGTTCTAGTACATCGGCGGAGTCACCTAGTGCAG,4870 fluorescence intensity (a.u.)
22,CTAGATTTATAATTAAATAAATTATTATAATATATAACTCCGGAGTCACCTAGTGCAG,42700 fluorescence intensity (a.u.)
23,ATCAATCTCAATGGTTAAATGATTGATCTATCATAATTCACGGAGTCACCTAGTGCAG,22100 fluorescence intensity (a.u.)
24,CTTAATTTGGCACTGCCCAAGAAAATTTTGACAAGTACTTCGGAGTCACCTAGTGCAG,9440 fluorescence intensity (a.u.)
25,TTTTCCATCACATTAACCTGTCATACACACAAAACTTTTCCGGAGTCACCTAGTGCAG,4820 fluorescence intensity (a.u.)
26,GCAGTCCATTAACACGTGATTAATTAAGTATTAGTTAATTCGGAGTCACCTAGTGCAG,21800 fluorescence intensity (a.u.)
27,CACATCAACCTGCACCAATCATGCCATCGAGATCACAACACGGAGTCACCTAGTGCAG,3970 fluorescence intensity (a.u.)
